VACV Venus inh = qHTS for Stage-Specific Inhibitors of Vaccinia Orthopoxvirus: Venus Reporter Primary qHTS; Potency, µM (titrated, usually from 36.5 µM), actives largely listed as inhibitors; 330,000 tested, 0.46% active; Vaccinia virus Venus reporter expression, fluorescence; AID 720580, 2013; calls by dose curve; tested in A549 cells; also: nearly all actives have a fitted effect of over 30% in size
HCV inhibitor = qHTS Assay for Inhibitors of Hepatitis C Virus (HCV) | 340,000 tested, 3.4% active | Potency, µM (top dose mostly 41.8 µM), actives largely listed as inhibitors | Huh7.5.1 HCVcc-Cre infection, luciferase reporter, 44 h
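Seed cells (1,000/well) for 4 h; treat with compound and infect with HCVcc-Cre, moi about 0.5. Incubate 44 h, then detect luciferase activity.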
VACV mCherry inh = qHTS for Stage-Specific Inhibitors of Vaccinia Orthopoxvirus: mCherry Reporter Primary qHTS; Vaccinia virus mCherry reporter infection, fluorescence; 310,000 tested, 0.63% active; Potency, µM (highest dose often 36.5 µM), actives largely listed as inhibitors; AID 720579, 2013; calls by dose curve; tested in A549 cells; also: nearly all actives have a fitted effect of over 35% in size
HCMV inh = qHTS Assay for inhibitors of the human cytomegalovirus (HCMV) | HFF cells, HCMV-luciferase reporter, 72 h; hits give low values | activity change, negative = inhibition, % at 57.5 µM | 410,000 tested, 4.5% active | AID 1259415, 2018; in the data active = activity change below about -60%; inconclusive = no clear call, values can overlap the other calls; inactive = above about -39%
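Inhibition of viral replication was scored as loss of reporter luminescence in HFFs infected with HCMV-luciferase (MOI 1 PFU/cell) for 72 h; compounds tested at 2 doses, normalized to buffer and Salinomycin controls.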
FMDV antiviral = High Throughput Screening for Foot and Mouth Disease Virus Antivirals; FMDV antiviral cell-based qHTS; Potency, µM (series often up to 57.9 µM), most hits filed as inhibitors; 410,000 tested, 1.2% active; calls by dose curve; tested in HEK293T cells; also: read-out not given here; nearly all actives have a fitted effect of over 45% in size
Sm TGR inh = qHTS Assay for the Inhibitors of Schistosoma Mansoni Peroxiredoxins. Schistosoma mansoni thioredoxin glutathione reductase (TGR), Q962Y6. purified TGR, DTNB reduction, TNB absorbance 405 nm. Potency, µM (series often up to 114 µM), usual class: inhibitors. 360,000 tested, 3% active. AID 485364, 2010; also: nearly all actives have a fitted effect of over 60% in size
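First, TGR (20 nM dispensed) and NADPH were mixed with compound. Second, a 15 min room-temperature incubation followed. Third, further NADPH and then DTNB were added to start the reaction. Finally, TNB absorbance was monitored kinetically.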
Each line names hits and unclear results; the compound was inactive in the other large screens; ! = a repeat was not active. Shown are actives, neighbours in structure and some others; about 9.3% of the full set was active somewhere. Unless noted, calls follow the shape of the dose curve; as a rule, active = well fitted curve in the direction sought with a large enough effect; inconclusive = small, poorly fitted or top-dose-only effect, or another doubt; inactive = no such curve, though single readings can be large; an effect the other way counts as inactive or inconclusive.

CCCCC(=O)NC(c1ccc(N(C)C)cc1)c1ccc2cccnc2c1O (stereo not drawn)	HCV inhibitor 3.98µM, VACV mCherry inh 1.26µM, HCMV inh -102.2
CCn1c(=N)c(S(=O)(=O)c2ccc(Cl)cc2)cc2c(=O)n3ccccc3nc21	none (no result: VACV Venus inh, HCV inhibitor, VACV mCherry inh, HCMV inh, FMDV antiviral)
Cc1ccc(CNC(=O)CC2(CC3=NS(=O)(=O)c4ccccc4N3)CCCC2)cc1	HCV inhibitor 11.2µM
CCc1cc2c(SCc3ccc(C(=O)OC)o3)ncnc2s1	none
COc1cc(C(C(=O)NC2CCCCC2)N(C(=O)Cc2c[nH]c3ccccc23)c2ccccc2C)cc(OC)c1OC (stereo not drawn)	none
COc1ccc(-c2c3c(=O)n(C)c(=O)n(C)c3cn2C2CCCCC2)cc1	HCV inhibitor 25µM, HCMV inh inconclusive (no result: FMDV antiviral)
CCCCCc1c(C)nc(Nc2ccc(F)cc2)[nH]c1=O	HCMV inh -70, FMDV antiviral inconclusive
CC1CCCC(NCC(O)COC(c2ccc(F)cc2)c2ccc(F)cc2)C1C (stereo not drawn)	VACV Venus inh inconclusive, HCV inhibitor inconclusive, VACV mCherry inh inconclusive, HCMV inh -97, FMDV antiviral inconclusive
CCc1ccc(C(=O)NC(=S)Nc2ccc(N3CCOCC3)cc2)cc1	VACV Venus inh inconclusive, HCV inhibitor inconclusive, VACV mCherry inh inconclusive, HCMV inh -89, Sm TGR inh inconclusive
Cc1ccc(/C=C/c2onc(C)c2S(=O)(=O)N2CCC(C(=O)N3CCCCC3)CC2)cc1	VACV Venus inh inconclusive
O=C(Nc1cccnc1)c1ccc(Cl)c(S(=O)(=O)N2CCCCC2)c1	HCV inhibitor inconclusive
NC(=S)Nc1cccc2cccnc12	HCMV inh -79 (no result: VACV mCherry inh)
Cc1nc(SCc2ccccc2C)n[nH]1	none (no result: VACV Venus inh, VACV mCherry inh)
O=C(CN1C(=O)CN=C(c2ccccc2)c2ccccc21)NCc1ccco1	Sm TGR inh 40µM
O=C(Nc1csc([N+](=O)[O-])c1)Nc1ccccc1Cl	HCMV inh -66.7
COc1ccc(N2C(=O)NC3CC2(C)Oc2ccccc23)cc1OC (stereo not drawn)	VACV Venus inh inconclusive, HCMV inh -62 (no result: VACV mCherry inh)
CC(=O)c1c(C)[nH]c(C(=O)OCC(=O)Nc2cccc(S(=O)(=O)N(C)C)c2)c1C	HCV inhibitor 6.31µM, HCMV inh -61.5
O=C(O)CCc1nc(-c2cccs2)no1	none
COc1cc2cc(C(c3nnnn3Cc3ccc(F)cc3)N3CCCCCC3)c(=O)[nH]c2cc1OC (stereo not drawn)	Sm TGR inh inconclusive (no result: VACV Venus inh, VACV mCherry inh)
Nc1c(Cl)ncnc1NCc1cccnc1	none
CC(=O)c1cccc(S(=O)(=O)NCC(C)(C)N2CCOCC2)c1	Sm TGR inh 40µM
Cc1ccc(-n2c(SCC(=O)NCc3ccc(F)cc3)nc3c([nH]c4ccccc43)c2=O)cc1	HCMV inh inconclusive (no result: HCV inhibitor)
CCN(C(=O)COC(=O)c1cccc(NS(=O)(=O)c2ccc(F)c(F)c2)c1)C1CCS(=O)(=O)C1 (stereo not drawn)	none (no result: VACV Venus inh, HCV inhibitor, VACV mCherry inh, HCMV inh, FMDV antiviral)
O=C1Nc2cc(C(=O)N3CCOCC3)ccc2SC1N1CCOCC1 (stereo not drawn)	none
O=C(CSc1nc(=O)n2cc(Cl)ccc2n1)NCCc1ccccc1	none
Cc1ccc(S(=O)(=O)Nc2cccc3cccnc23)c([N+](=O)[O-])c1	VACV Venus inh inconclusive, HCV inhibitor inconclusive, VACV mCherry inh inconclusive, HCMV inh -98, FMDV antiviral inconclusive
O=C(CSc1nnc(-c2ccco2)c(-c2ccco2)n1)c1ccccc1	HCV inhibitor 2.8µM
Cn1c(SCCOc2ccccc2F)nc2ccccc2c1=O	HCMV inh inconclusive, FMDV antiviral 40µM
Nc1nc(NCCOCCO)nc(Nc2cccc(F)c2)c1[N+](=O)[O-]	HCV inhibitor inconclusive, FMDV antiviral inconclusive (no result: VACV Venus inh, VACV mCherry inh)
O=C(CCSCCC(=O)N1CCCC1)N1CCCC1	Sm TGR inh 40µM
O=C(O)c1cccc(NC(=S)NC(=O)c2ccc(-c3ccccc3)cc2)c1	none (no result: Sm TGR inh)
O=c1c2ccccc2nc2n1CCCS2	none (no result: FMDV antiviral)
COc1ccc(C(=O)Nc2nc3ccccc3s2)c(OC)c1	HCMV inh -97, FMDV antiviral 0.13µM
CC1CCc2cc(F)cc3c(=O)c(C(=O)O)cn1c23 (stereo not drawn)	HCMV inh -71
CNc1c(NC(=O)c2ccc3c(c2)OCO3)c(=O)oc2ccccc12	none
Cc1csc(NC(=O)CSc2nc3[nH]c(=O)cc(O)c3s2)n1	HCV inhibitor 10µM, HCMV inh inconclusive (no result: Sm TGR inh)
Cc1ccc2nc3c(c(Nc4ccccc4)c2c1)CCC3	HCV inhibitor inconclusive, HCMV inh inconclusive, FMDV antiviral inconclusive
Cc1ccc(-n2nc3c(c2NC(=O)c2ccco2)CS(=O)(=O)C3)cc1	Sm TGR inh inconclusive (no result: VACV Venus inh, VACV mCherry inh)
Cc1nn(Cc2ccccc2Cl)c(C)c1N	none
O=C(NCC1CCCO1)C1CCN(C2CCN(C(=O)CC3CCCC3)CC2)CC1 (stereo not drawn)	none
Cc1ccc(N2C(=O)NC(=O)/C(=C\c3cc(C)n(-c4ccc(C(=O)O)cc4)c3C)C2=O)cc1	Sm TGR inh inconclusive
Cc1cnc(NC(=O)COc2cccc3c2OC(C)(C)C3)s1	HCV inhibitor inconclusive, VACV mCherry inh 7.94µM, HCMV inh -87.7
COC(=O)c1ccc(-c2ccc(OC)c([C@H]3[C@H]4C=CC[C@@H](C)[C@@H]4C(=O)N3Cc3ccccc3)c2)cc1	VACV Venus inh inconclusive, VACV mCherry inh inconclusive
COc1cc(C)c2c(c1OC)C(=O)CC2	none (no result: Sm TGR inh)
CCc1ccc2[nH]c(=O)c(C(c3nnnn3CCOC)N3CCN(c4ccccc4)CC3)cc2c1 (stereo not drawn)	Sm TGR inh 45µM (no result: VACV mCherry inh)
O=[N+]([O-])c1nn(-c2ccccc2)n(O)c1=NCc1ccc2c(c1)OCO2	none (no result: FMDV antiviral)
COCCN=c1scc(-c2cccs2)n1/N=C/c1ccc(O)c(O)c1O	VACV Venus inh inconclusive, HCV inhibitor inconclusive, VACV mCherry inh 11µM, Sm TGR inh 40µM
C=CCOc1ccccc1/C=N/NC(=O)c1ccc(Cl)cc1Cl	none
NC(=S)Nc1nc2ccccc2s1	HCMV inh -108
CCc1ccc2c(CN3CCN(S(=O)(=O)c4ccccc4F)CC3)cc(=O)oc2c1	HCV inhibitor 13µM, FMDV antiviral inconclusive (no result: Sm TGR inh)
CCn1c(Cc2ccccc2)nnc1SCC(=O)N1CCCCC1	none
CCOC(=O)Cc1nnc(NC(=O)CSc2ccc(Cl)cc2)s1	none (no result: VACV Venus inh, VACV mCherry inh)
NC(=S)N/N=C1\CC(n2nnn(-c3cccc(Cl)c3)c2=S)C2COC1O2 (stereo not drawn)	VACV Venus inh inconclusive, VACV mCherry inh 11µM
CCOc1ccc(N2C(=O)CC(SCc3nc4ccccc4[nH]3)C2=O)cc1 (stereo not drawn)	Sm TGR inh 45µM
CC(=O)c1ccc(-n2c(CCC(=O)O)ccc2-c2ccc(C)cc2)cc1	Sm TGR inh 17.8µM (no result: HCMV inh)
COc1ccc(-n2nc(C(=O)NCc3cc(OC)ccc3OC)c3c4ccccc4n(C)c3c2=O)cc1	none
O=C(Nc1ccc(F)c(Cl)c1)c1ccc2sc([C@H]3C[C@H](O)[C@@H](CO)O3)nc2c1	HCMV inh inconclusive (no result: HCV inhibitor, Sm TGR inh)
CCOC(=O)CSc1nc2ccccc2c(=O)n1CC1CCCO1 (stereo not drawn)	HCV inhibitor 8.91µM (no result: VACV Venus inh, VACV mCherry inh)
